# Experimental data reported in the supplement of paper PMC8728848.
# Shown is part of a subset that was picked to be rich in the strongest signals.
# B1: PX9916F-bfa-443-24-443 (Bacteroides fragilis) (protein)
# chain: DIRPVGSVIPQTAEEYRALLARAYLNVPNDRGLACLRSDEMLVNDNEYDRNSYGDIERWNDVSPFPGTSQFTWSNFYNVLFIANQVIESQKEITEGTPEVVNQLVGEAHLLRAYLHFVLVNLHGQPYTKSGALNSKSIPLKLDTDLEKTLGRNTVEEVYTSILSDIEHARELINKEKWETVFSYRFNVLSVDALQSRVSLYMGAWPKCLESAEAVLAKKSVLVDMNETPLALPNHFESVESITALEQVMGSSVNNAVWVPATFLALYQEGDKRLAAYFAAPDENGNRKSSKGGKREFSCTFRVGELYLNAAEAAANMDKLPHARMRLLELMRKRYTPEAYDKKENAVNVMDKNALISEILNERARELAFEGHRWFDLRRTTRPRMVKVLQGKTYILEQDDPRYTIPIPRDAIAANPGLAN
# Legend:
# Assay in all cases: glycan array binding signal (z-score within array); higher = stronger binding
# Conditions in all cases: glycan notation: IUPAC condensed, linker removed
# [1] = molecular target: Fuc(a1-2)Gal(b1-3)GlcNAc(b1-2)Man(a1-3)[Fuc(a1-2)Gal(b1-3)GlcNAc(b1-2)Man(a1-6)]Man(b1-4)GlcNAc(b1-4)GlcNAc
# Procedure, shortened: (§1)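 Arrays were curated from the Consortium for Functional Glycomics database, 3228 in total, and kept only where the protein sequence was available. Binding is expressed as a within-array Z-score. This score was averaged across arrays of the same protein sequence at different concentrations or buffers and across linkers, and negative values can be read as non-binding.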
# [2] = molecular target: Fuc(a1-2)Gal(b1-3)GlcNAc(b1-3)GalNAc
# Procedure, shortened: as §1
# [3] = molecular target: Fuc(a1-2)Gal(b1-3)GlcNAc(b1-3)[Fuc(a1-2)Gal(b1-3)GlcNAc(b1-6)]GalNAc
# Procedure, shortened: as §1
# [4] = molecular target: Fuc(a1-2)Gal(b1-3)GlcNAc6S
# Procedure, shortened: as §1
# [5] = molecular target: Fuc(a1-2)Gal(b1-4)GlcNAc(b1-2)Man
# Procedure, shortened: as §1
# [6] = molecular target: Fuc(a1-2)[Gal(a1-3)]Gal(b1-3)GlcNAc(b1-2)Man(a1-3)[Fuc(a1-2)[Gal(a1-3)]Gal(b1-3)GlcNAc(b1-2)Man(a1-6)]Man(b1-4)GlcNAc(b1-4)[Fuc(a1-6)]GlcNAc
# Procedure, shortened: as §1
# [7] = molecular target: Fuc(a1-2)[Gal(a1-3)]Gal(b1-4)GlcNAc(b1-2)Man(a1-3)[Fuc(a1-2)[Gal(a1-3)]Gal(b1-4)GlcNAc(b1-2)Man(a1-6)]Man(b1-4)GlcNAc(b1-4)GlcNAc
# Procedure, shortened: as §1
# [8] = molecular target: Fuc(a1-2)[Gal(a1-3)]Gal(b1-4)GlcNAc(b1-2)Man(a1-3)[Fuc(a1-2)[Gal(a1-3)]Gal(b1-4)GlcNAc(b1-2)Man(a1-6)]Man(b1-4)GlcNAc(b1-4)[Fuc(a1-6)]GlcNAc
# Procedure, shortened: as §1
# [9] = molecular target: Fuc(a1-2)[GalNAc(a1-3)]Gal(b1-3)GlcNAc(b1-6)GalNAc
# Procedure, shortened: as §1
# [10] = molecular target: Fuc(a1-2)[GalNAc(a1-3)]Gal(b1-4)[Fuc(a1-3)]GlcNAc(b1-3)GalNAc
# Procedure, shortened: as §1
# [11] = molecular target: Fuc(a1-3)[Gal(b1-4)]GlcNAc(b1-6)[Gal(b1-3)GlcNAc(b1-3)]Gal(b1-4)Glc
# Procedure, shortened: as §1
# [12] = molecular target: Fuc(a1-3)[Gal3S(b1-4)]Glc
# Procedure, shortened: as §1
# [13] = molecular target: Fuc(a1-3)[GalNAc(b1-4)]GlcNAc
# Procedure, shortened: as §1
# Fuc(a1-4)GlcNAc = molecular target: Fuc(a1-4)GlcNAc
# Procedure, shortened: as §1
# [14] = molecular target: Gal(a1-3)Gal(b1-3)GlcNAc(b1-2)Man
# Procedure, shortened: as §1
# Gal(a1-3)GalNAc = molecular target: Gal(a1-3)GalNAc
# Procedure, shortened: as §1
# Gal(a1-4)GlcNAc = molecular target: Gal(a1-4)GlcNAc
# Procedure, shortened: as §1
# Gal(b1-2)Gal = molecular target: Gal(b1-2)Gal
# Procedure, shortened: as §1
# [15] = molecular target: Gal(b1-3)GlcNAc(b1-2)Man(a1-3)[Gal(b1-3)GlcNAc(b1-2)Man(a1-6)]Man(b1-4)GlcNAc(b1-4)GlcNAc
# Procedure, shortened: as §1
# [16] = molecular target: Gal(b1-3)GlcNAc(b1-2)Man(a1-3)[Gal(b1-3)GlcNAc(b1-2)Man(a1-6)]Man(b1-4)GlcNAc(b1-4)[Fuc(a1-6)]GlcNAc
# Procedure, shortened: as §1
# [17] = molecular target: Gal(b1-3)GlcNAc(b1-3)Gal(b1-4)[Fuc(a1-3)]GlcNAc
# Procedure, shortened: as §1
# [18] = molecular target: Gal(b1-3)GlcNAc(b1-6)[Gal(b1-3)]GalNAc
# Procedure, shortened: as §1
# Gal(b1-4)Glc6S = molecular target: Gal(b1-4)Glc6S
# Procedure, shortened: as §1
# Gal(b1-4)GlcNAc(b1-2)Man = molecular target: Gal(b1-4)GlcNAc(b1-2)Man
# Procedure, shortened: as §1
# [19] = molecular target: Gal(b1-4)GlcNAc(b1-2)Man(a1-3)Man(b1-4)GlcNAc(b1-4)GlcNAc
# Procedure, shortened: as §1
binder,measurement,setting,value
B1,glycan array binding signal (z-score),[1],3.24
same,glycan array binding signal (z-score),[2],0.31
same,glycan array binding signal (z-score),[3],-0.372
same,glycan array binding signal (z-score),[4],-0.338
same,glycan array binding signal (z-score),[5],0.848
same,glycan array binding signal (z-score),[6],8.18
same,glycan array binding signal (z-score),[7],8.54
same,glycan array binding signal (z-score),[8],2.44
same,glycan array binding signal (z-score),[9],0.212
same,glycan array binding signal (z-score),[10],2.91
same,glycan array binding signal (z-score),[11],3.87
same,glycan array binding signal (z-score),[12],0.001
same,glycan array binding signal (z-score),[13],0.251
same,glycan array binding signal (z-score),Fuc(a1-4)GlcNAc,1.76
same,glycan array binding signal (z-score),[14],-0.056
same,glycan array binding signal (z-score),Gal(a1-3)GalNAc,-0.469
same,glycan array binding signal (z-score),Gal(a1-4)GlcNAc,-0.265
same,glycan array binding signal (z-score),Gal(b1-2)Gal,0.596
same,glycan array binding signal (z-score),[15],0.347
same,glycan array binding signal (z-score),[16],1.79
same,glycan array binding signal (z-score),[17],-0.126
same,glycan array binding signal (z-score),[18],0
same,glycan array binding signal (z-score),Gal(b1-4)Glc6S,0.038
same,glycan array binding signal (z-score),Gal(b1-4)GlcNAc(b1-2)Man,2.63
same,glycan array binding signal (z-score),[19],-0.479
